The entries come from a sample that favours hits as a whole.
TbPYK inhibitor = blocks Trypanosoma brucei pyruvate kinase; 410,000 tested, 0.12% active; TbPYK enzyme, Kinase-Glo Plus ATP luminescence, 45 min; AID 624173; Potency, µM (doses to about 76.8 µM), for inactives: at the top dose activity, negative = inhibition, usual class: inhibitors; note: potency is the fitted concentration of half-maximal effect; % is set by controls: 0 for no effect and ±100 for the full control effect; nearly all actives have a fitted effect of over 50% in size
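Luminescent Kinase-Glo Plus end-point after 45 min room-temperature reaction of T. brucei pyruvate kinase started with 130 uM ADP (final). Buffer TEA 50 mM pH 7.2 with KCl, MgCl2, BSA, Tween-20; titration-based qHTS with fitted concentration-effect curves.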
Cycloheximide cs = affects cycloheximide protein synthesis inhibition readout, counter-screen; cell reporter, cycloheximide protein synthesis inhibition counterscreen; max response, %; 300,000 tested, 12% active; AID 2314; in the data active = max response mostly above about 13%, no sharp cut-off; inactive = mostly below about 14%; note: read at 38.3 µM for the half of the compounds with a filed dose; 0% is about no effect
LmPK inh = LmPK (Leishmania mexicana) enzyme inhibition | purified LmPK, Kinase-Glo ATP luminescence, 1 h | Q27686 | Potency, µM (top dose mostly 57.5 µM), without a hit: at the highest dose activity change, negative = inhibition, most hits filed as inhibitors | 290,000 tested, 0.37% active; note: potency is the fitted concentration of half-maximal effect; % is set by controls: 0 for no effect and ±100 for the full control effect
Target sequence (Q27686 whole entry, looked up): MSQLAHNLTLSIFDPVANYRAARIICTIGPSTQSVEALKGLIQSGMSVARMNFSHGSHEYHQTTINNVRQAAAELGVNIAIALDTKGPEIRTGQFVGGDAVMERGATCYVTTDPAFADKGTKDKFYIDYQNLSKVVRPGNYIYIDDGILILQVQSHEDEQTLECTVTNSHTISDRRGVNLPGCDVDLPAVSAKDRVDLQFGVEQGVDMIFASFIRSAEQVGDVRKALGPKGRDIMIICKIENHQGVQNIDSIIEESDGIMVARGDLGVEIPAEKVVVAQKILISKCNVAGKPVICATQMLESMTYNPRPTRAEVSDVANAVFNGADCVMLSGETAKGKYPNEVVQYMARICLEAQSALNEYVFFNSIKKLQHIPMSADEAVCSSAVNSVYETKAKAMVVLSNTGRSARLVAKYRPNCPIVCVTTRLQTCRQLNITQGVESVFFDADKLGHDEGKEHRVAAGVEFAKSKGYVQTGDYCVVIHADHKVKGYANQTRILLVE
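Purified LmPK (0.1 nM) with 0.5 mM PEP and 0.1 mM ADP in imidazole buffer pH 7.2 with MgCl2/KCl, 1 h at room temperature. ATP formed was read by luciferase luminescence and normalized to no-enzyme and uninhibited controls.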
Sm TGR block = S. mansoni TGR enzyme inhibition; Q962Y6; purified TGR, DTNB reduction, TNB absorbance 405 nm; Potency, µM (highest dose often 114 µM), without a hit: top-dose activity change, negative = inhibition, actives largely listed as inhibitors; 360,000 tested, 3% active; AID 485364; note: potency is the fitted concentration of half-maximal effect; % is set by controls: 0 for no effect and ±100 for the full control effect; nearly all actives have a fitted effect of over 60% in size
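Kinetic colorimetric format: TGR-catalysed, NADPH-driven DTNB reduction monitored via TNB absorbance. Enzyme dispensed at 20 nM; compound exposure 15 min at room temperature before reaction start.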
Giardia FBPA inh = blocks Giardia fructose-bisphosphate aldolase activity. 290,000 tested, 0.71% active. Potency, µM (top dose mostly 59.6 µM), without a hit: top-dose activity, negative = inhibition, hits mostly inhibitors. purified Giardia FBPA. A8B2U2. AID 2451; note: potency is the fitted concentration of half-maximal effect; % is set by controls: 0 for no effect and ±100 for the full control effect; nearly all actives have a fitted effect of over 55% in size
Target sequence (A8B2U2 whole entry, looked up): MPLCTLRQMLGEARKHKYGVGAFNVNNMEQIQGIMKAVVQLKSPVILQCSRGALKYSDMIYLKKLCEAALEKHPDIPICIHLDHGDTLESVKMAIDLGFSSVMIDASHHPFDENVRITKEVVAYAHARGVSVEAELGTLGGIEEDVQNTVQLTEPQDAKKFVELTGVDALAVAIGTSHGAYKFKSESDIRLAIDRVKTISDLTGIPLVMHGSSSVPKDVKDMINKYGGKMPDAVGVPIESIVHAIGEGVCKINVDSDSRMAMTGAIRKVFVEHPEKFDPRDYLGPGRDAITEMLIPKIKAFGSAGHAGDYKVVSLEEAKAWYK
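Giardia FBPA (40 nM reagent) was preincubated 10 min at RT with compound (up to 57.5 uM final), then substrate plus GAPDH/TPI/NAD/arsenate coupling system with diaphorase/resazurin was added; resorufin fluorescence (525/598 nm) was read after 20 min.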
Shiga toxin inh = inhibitors of Shiga toxin in Vero cells. Vero cells, Shiga toxin protein synthesis inhibition reporter. inhibition, % at 38.7 µM. 290,000 tested, 9.2% active. AID 2315; in the data active = inhibition mostly above about 28%, no sharp cut-off; inactive = mostly below about 43%; note: 0% is about no effect
* hit, by the source's call; ? = inconclusive; nt = no result shown; [ ] = dose if it differs, or a comment. Unless noted, calls come from the whole dose curve; as a rule, active = well fitted curve in the direction sought with a large enough effect; inconclusive = small, poorly fitted or top-dose-only effect, or another doubt; inactive = no such curve, though single readings can be large; an effect the other way counts as inactive or inconclusive.

SMILES | TbPYK inhibitor | Cycloheximide cs | LmPK inh | Sm TGR block | Giardia FBPA inh | Shiga toxin inh
Cc1ncoc1C(=O)Nc1ccc2c(c1)OCCO2 | -29.0% | 46.7* | 15.8µM* | 14.5% | -1.1% | 76.6*
Fc1ccc(NC(=S)Nc2ccccc2OC(F)F)cc1Cl | -0.4% | -0.6 | 0.4% | -32.3% | -14.4% | -9.5
CCOc1ccccc1CNC(=O)c1ccc(Cn2c(SCc3ccccc3)nc3cccnc32)cc1 | -5.6% | nt | nt | 2.8% | nt | nt
O=C(CNC(=S)NC(=O)c1ccco1)c1ccccc1 | 3.5% | 37.5* | 3.0% | -19.3% | -4.8% | 74.9*
Brc1c(-c2ccccc2)nc2n1Cc1ccccc1-2 | 3.3% | 51.9* | -12.1% | -1.7% | -0.7% | 141.3*
O=C(N/N=C/c1cc(Br)c(Br)o1)C(O)c1ccccc1 (centres undefined) | -0.9% | 1.5 | -0.7% | 39.8µM* | -15.3% | 11.7
COc1cccc(-c2cc(C(=O)N3CCCCCC3)no2)c1 | -1.2% | 37.1* | -12.9% | -9.6% | -2.2% | 54.1*
CCn1cc(C(=O)N(C)c2cc(C)ccc2OC)c2cc(OC)c(OC)cc2c1=O | 5.4% | -5.5 | -2.9% | -3.2% | -4.7% | -3.9
CC(C)(C)NC(=O)CSc1nnnn1C(C)(C)C | -1.8% | 24.6* | -5.8% | 2.6% | 4.2% | 31.6*
N#CCN1CCN(CC(=O)Nc2ccc(OCc3ccccc3)cc2)CC1 | -6.4% | 22.9* | -0.4% | -7.5% | -10.9% | -22.5
O=C(NCC(c1ccco1)N1CCN(c2ccccc2F)CC1)c1ccc2c(c1)OCO2 (centres undefined) | -4.4% | nt | nt | -2.0% | nt | nt
COc1ccc(C(=O)Nc2ccccc2C(=O)Nc2ccccn2)cc1 | 3.0% | 25.8* | -2.9% | -1.5% | 0.1% | nt
O=C(NC(=S)NCCc1ccccc1)c1cccc(Cl)c1 | -9.7% | 10.7 | 3.3% | 39.8µM* | nt | -12.3
CC1CCc2c(C(=O)NCC3CCCO3)csc2C1 (centres undefined) | -17.4% | 85.8* | -2.3% | -10.4% | -26.8% | 98.0*
CC(=O)Nc1ccc(C(=O)NCCCSc2ccccc2)cc1 | 5.8% | nt | nt | nt | nt | nt
O=c1[nH]nc(Cc2ccc3ccccc3n2)c2ccccc12 | -0.4% | 28.3* | -0.9% | -2.3% | -2.0% | 35.8*
Cc1ccc(C(=O)Nc2nc(C)c(C(=O)N(C)C)s2)o1 | -11.8% | 37.2* | ? | -0.9% | -9.3% | 79.7*
c1ccc(OCc2cc(-c3ccccc3)no2)cc1 | -5.3% | 53.4* | 1.6% | 0.1% | -1.3% | 75.6*
O=C(NCC(c1cccnc1)N1CCc2ccccc2C1)C(=O)Nc1cccc(Cl)c1 (centres undefined) | -12.2% | nt | nt | -2.2% | nt | nt
COc1ccc(CCNC(=O)C2CC(c3ccc([N+](=O)[O-])cc3)=NO2)cc1 (centres undefined) | 4.6% | 33.4* | -2.2% | 2.0% | 0.4% | 43.4*
Cc1ccc(/C=C/C(=O)Nc2ccncc2)o1 | -15.5% | 14.8 | -4.1% | 8.91µM* | -8.5% | 52.3
CN(c1ccc(C(=O)N2CCOCC2)cc1[N+](=O)[O-])C1CCCCC1 | -1.1% | 48.3* | 0.6% | 18.8% | 2.4%[12.9 µM] | 94.5*
CN(C)/C=C/C(=O)c1ccc(Cl)cc1Cl | -0.2% | 17.4 | -1.2% | -23.4% | 3.2% | 11.2
CN(C)CCN1C(=O)C(=O)/C(=C(/O)c2ccc3c(c2)OCCO3)C1c1ccccn1 (centres undefined) | -0.5% | 42.0* | -1.5% | 33.8% | ? | 102.1*
N/C(=N\OC(=O)CCc1ccccc1)c1ccccc1Cl | 2.4% | 27.5* | -2.2% | 4.8% | 1.3% | 106.9*
SMILES | TbPYK inhibitor | Cycloheximide cs | LmPK inh | Sm TGR block | Giardia FBPA inh | Shiga toxin inh
CCCCC/C=C\C\C=C/C=C/C=C/[C@@H](SCC(N)C(=O)O)[C@@H](O)CCCC(=O)O (some centres undefined) | nt | nt | nt | nt | 2.7% | nt
O=P(CCCO)(Cc1ccccc1)Cc1ccccc1 | -11.9% | -6.7 | -1.0% | -1.6% | 0.9% | 1.0
O=S(=O)(c1ccc(-c2csc(-c3cccnc3)n2)cc1)N1CCCC1 | -2.9% | -1.7 | 1.6% | 0.0% | 1.3% | 1.5
CC(=O)Nc1ccc(NC(=O)c2ccc(NC(=O)c3ccccc3)cc2)cc1 | -16.3% | 18.8 | -13.3% | -12.3% | nt | -18.2
Cn1c(-c2csc(-c3ccccc3)n2)n[nH]c1=S | ? | 16.1* | -1.6% | 8.4% | 12.5% | 24.9
CC(NC(=O)c1nn(C)c2c1CSc1ccccc1-2)c1ccccc1 (centres undefined) | 1.1% | nt | nt | -5.3% | nt | nt
Cc1cc(NCc2ccccc2)nc2ccccc12 | -3.9% | 15.3 | 5.6% | -17.0% | 0.9% | 18.9
CC1(C)CC(=O)C(C=NCCN2CCN(C(=O)c3ccc(Br)cc3)CC2)=C(O)C1 | -6.7% | -1.8 | 3.0% | 28.2µM* | 0.6% | 20.2
O=C(Nc1nc2ccccc2[nH]1)c1cccc(Cl)c1 | -1.1% | 44.1* | -6.8% | -7.2% | 2.9% | 91.1*
N#Cc1nc(COc2ccccc2)oc1NCCCn1ccnc1 | -10.2% | 27.3* | 0.5% | -3.3% | 0.6% | 32.6*
CCC(C)Nc1nc2c(c(=O)[nH]c(=O)n2C)n1Cc1ccc(F)cc1 (centres undefined) | -4.7% | nt | nt | -8.2% | nt | nt
O=C(N/C(=C/c1ccc(Br)cc1)c1nc2ccccc2[nH]1)c1ccco1 | -14.7% | 14.7* | -0.5% | -4.1% | 0.7% | 50.8*
COc1c(C)cc(S(=O)(=O)NCCc2c(C)[nH]c3ccccc23)c(C)c1C | 0.6% | nt | nt | 3.0% | nt | nt
CCC1S/C(=N/N=C/c2ccco2)N(Cc2ccc(F)cc2)C1=O (centres undefined) | -2.3% | 11.9 | 0.0% | ? | -3.6% | 24.5
O=C(c1ccco1)N1CCn2cccc2C1c1ccccc1 (centres undefined) | -3.3% | 2.9 | 4.0% | 35.5µM* | -17.3% | -5.8
N/C(=N\OC(=O)COc1ccccc1)c1ccncc1 | -1.7% | 43.5* | 1.8% | 17.1% | 8.7% | 82.8*
N#Cc1c(-c2ccc3c(c2)OCO3)csc1N | 5.1% | 27.8* | -1.6% | 2.4% | -26.8% | 82.6*
CCOc1ccccc1C(=O)Nc1nnc(COC)s1 | -3.4% | 20.6* | -2.4% | 17.0% | 31.8% | 21.8
Cc1ccc(NC(=O)CCS(=O)(=O)c2cc(Br)cc3c2N(C(=O)C2CC2)CC3)cc1 | 0.1% | nt | nt | -4.5% | nt | nt
CCCCCCCCN1C(=O)[C@H](CC(=O)N2CCCC2)C[C@@]2(C(=O)OC)CCCCC=C12 | -9.9% | nt | nt | nt | nt | nt
Cc1cccn2c(=O)c3cc(C#N)c(=O)n(-c4nnc(SCc5ccccc5F)s4)c3nc12 | 4.8% | nt | nt | 4.5% | nt | nt
CCN(CC)CCCNC(=O)c1nn(C)c2c1CSc1ccccc1-2 | -5.9% | nt | nt | 5.9% | nt | nt
OC(COc1cccc2ccccc12)CN1CCOCC1 (centres undefined) | 1.0% | nt | nt | nt | nt | nt
Cc1ccccc1OCC(=O)N/N=C/c1ccc([N+](=O)[O-])o1 | 1.4% | -0.8 | -3.6% | ? | -3.8% | 26.9
CCN(CC)c1ccc(N=Nc2nn(C)c(C)c2[N+](=O)[O-])cc1 | -13.2% | 64.6* | -19.7% | -9.4% | -12.8% | 86.7*
O=Cc1ccc(OCCOc2ccc([N+](=O)[O-])cc2)cc1 | -7.3% | 0.4 | -10.6% | 1.2% | -2.2% | -4.0

High-throughput results as filed in PubChem.
